Assay [1] addresses Bile acid receptor (Homo sapiens) (UniProt Q96RI1). The experiment in a line: ATG_IR1_CIS: Attagene CIS-FACTORIAL HepG2 Assay for human Nuclear Receptor Subfamily 1 Group H Member 4 (NR1H4), IR1 submotif (AID 2282946). As to conditions: IR1 reporter transcription, actives raise or lower the signal. The gist of the method:
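Transient MRTU transfection, HepG2; 24 h dosing; RNA → RT-PCR → 6-FAM primer extension → HpaI digest → capillary electrophoresis fluorescence. Gain/loss of signal fitted relative to DMSO.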

Assay [2] in a line: ATG_GRE_CIS: Attagene CIS-FACTORIAL HepG2 Assay for human Glucocorticoid Response Elements (GRE) (AID 2282947). As to conditions: HepG2 GRE cis-reporter, Attagene multiplex mRNA; actives raise or lower the signal. The essentials: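 HepG2 cells transiently transfected with multiple cis-promoter reporter units measure endogenous TF activity; 24 h compound exposure. Reporter mRNA quantified by RT-PCR, FAM labelling, HpaI digestion and capillary electrophoresis; bidirectional fit vs DMSO baseline.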

Assay [3] is described as follows: ATG_ISRE_CIS: Attagene CIS-FACTORIAL HepG2 Assay for human Interferon Regulatory Factor 1 (IRF1) binding to an Interferon-Stimulated Response Element (ISRE) (AID 2282948). As to conditions: HepG2 ISRE cis-reporter (Attagene), mRNA transcription readout; actives raise or lower the signal. The gist of the method: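 Transiently transfected HepG2 cells carrying cis-element reporter units, dosed 24 hours. Reporter mRNA quantified by RT-PCR, fluorescent primer extension, HpaI digestion and capillary electrophoresis. Bidirectional fitting relative to DMSO.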

Assay [4] can be described thus: ATG_M_06_CIS: Attagene CIS-FACTORIAL HepG2 Assay for M06 Transcription Factor (Internal Marker) (AID 2282950). Particulars: HepG2 Attagene CIS-FACTORIAL M06 internal marker reporter; actives raise or lower the signal. The gist of the method: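 Terse: HepG2, transient MRTU transfection (FuGene 6), 24 h dosing; total RNA, oligo(dT) RT, PCR, FAM label, HpaI cut, capillary electrophoresis; bidirectional fit vs DMSO baseline; background-control endpoint.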

Assay [5] addresses Hypoxia-inducible factor 1-alpha (Homo sapiens) (UniProt Q16665). The experiment in a line: ATG_HIF1a_CIS: Attagene CIS-FACTORIAL HepG2 Assay for human Hypoxia Inducible Factor 1 (HIF1A) (AID 2282951). Particulars: HepG2 Attagene cis-factorial HIF1a reporter transcription; actives raise or lower the signal. The gist of the method:
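Transient MRTU transfection of human HepG2 liver cells, 24 h compound treatment, then total RNA isolation, oligo(dT) reverse transcription, PCR amplification, fluorescent labelling and capillary electrophoresis of reporter fragments. Gain or loss relative to DMSO.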

Assay [6] concerns the target Hepatocyte nuclear factor 6 (Homo sapiens) (UniProt Q9UBC0). The experiment in a line: ATG_HNF6_CIS: Attagene CIS-FACTORIAL HepG2 Assay for human Hepatocyte Nuclear Factor 6 (HNF6) (AID 2282952). Particulars: HepG2 Attagene cis-factorial HNF6 reporter transcription; actives raise or lower the signal. The gist of the method: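 Cells are HepG2 carrying transiently transfected cis-promoter reporter units. Treatment lasts 24 h, after which reporter transcripts are reverse-transcribed, amplified, FAM-labelled and sized by capillary electrophoresis. DMSO serves as baseline.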

The target in assay [7] is Heat shock factor protein 1 (Homo sapiens) (UniProt Q00613). The experiment in a line: ATG_HSE_CIS: Attagene CIS-FACTORIAL HepG2 Assay for human Heat Shock Transcription Factor 1 (HSE) (AID 2282953). As to conditions: HepG2 HSE cis-reporter, Attagene RNA transcription; actives raise or lower the signal. The essentials:
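Read-out: fluorescence of reporter-specific RT-PCR fragments separated by capillary electrophoresis. HepG2 carrying transfected cis-element reporter units; 24 h dosing; activity fitted in both directions relative to DMSO baseline.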

A short description of assay [8]: ATG_MRE_CIS: Attagene CIS-FACTORIAL HepG2 Assay for human Metal Responsive Element (MRE) (AID 2282954). Particulars: HepG2 MRE cis-reporter transcription, Attagene multiplex; actives raise or lower the signal. The gist of the method: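 HepG2 cells transiently transfected with multiple cis-element reporter units measure endogenous MTF1-driven transcription. After 24 h compound exposure, reporter mRNA is quantified by RT-PCR with 6-FAM labelling, HpaI digestion and capillary electrophoresis; bidirectional fits versus DMSO.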

Assay [9] can be described thus: ATG_PBREM_CIS: Attagene CIS-FACTORIAL HepG2 Assay for human Phenobarbital-responsive Enhancer Module (PBREM) (AID 2282955). Particulars: HepG2 PBREM cis-reporter, Attagene multiplexed transcription; actives raise or lower the signal. The gist of the method: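 Endogenous transcription factors in human liver HepG2 cells drive a PBREM cis-element reporter, whose transcript level after 24 h treatment is quantified by RT-PCR with capillary electrophoresis; activity fitted in both directions against DMSO.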

In assay [10] the target is Paired box protein Pax-6 (Homo sapiens) (UniProt P26367). The assay is described as follows: ATG_Pax6_CIS: Attagene CIS-FACTORIAL HepG2 Assay for human Paired Box 6 (PAX6) (AID 2282956). As to conditions: HepG2 CIS-FACTORIAL PAX6 reporter transcription, RNA readout; actives raise or lower the signal. The gist of the method:
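HepG2 cells transiently transfected with cis-promoter-driven multiplexed reporter units sensing endogenous transcription factor activity; 24 h chemical exposure. Reporter mRNA quantified by RT-PCR, 6-FAM labelling, HpaI digestion and capillary electrophoresis; bidirectional fit versus DMSO baseline.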

Assay [11] is described as follows: ATG_PXRE_CIS: Attagene CIS-FACTORIAL HepG2 Assay for human Pregnane X Receptor Element (PXRE) (AID 2282957). Particulars: HepG2 Attagene CIS-FACTORIAL PXRE reporter, mRNA; actives raise or lower the signal. The essentials:
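Multiplexed cis-reporter assay in transiently transfected human HepG2 cells; 24 h chemical exposure. Reporter transcripts quantified by RT-PCR with fluorescent labeling and capillary electrophoresis.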

Assay [12] is described as follows: ATG_RORE_CIS: Attagene CIS-FACTORIAL HepG2 Assay for human RAR-related Orphan Receptor Element (RORE) (AID 2282959). Particulars: HepG2 Attagene cis-factorial RORE reporter, mRNA; actives raise or lower the signal. The gist of the method: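 Transient MRTU transfection of human HepG2 liver cells (FuGene 6); 24 h compound exposure; TriZol RNA, oligo(dT) RT, PCR, FAM labeling, HpaI cut, CE fragment analysis. DMSO = negative control/baseline.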

A short description of assay [13]: ATG_Sox_CIS: Attagene CIS-FACTORIAL HepG2 Assay for human SRY-box transcription factor (SOX) (AID 2282960). Particulars: HepG2 Attagene cis-factorial SOX reporter, mRNA; actives raise or lower the signal. The essentials:
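Endogenous factor activity in human liver HepG2 cells carrying transfected cis-regulated reporter units. RNA taken 24 h post-dose, reverse-transcribed, PCR-amplified and sized by capillary electrophoresis. Gain or loss of signal fitted relative to DMSO.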

Assay [14] addresses Transcription factor Sp1 (Homo sapiens) (UniProt P08047). The experiment in a line: ATG_Sp1_CIS: Attagene CIS-FACTORIAL HepG2 Assay for human Specificity Protein 1 (Sp1) (AID 2282961). As to conditions: HepG2 Sp1 cis-reporter transcription, actives raise or lower the signal. The essentials:
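Transient MRTU-transfected HepG2, 24 h compound exposure. Total RNA → oligo(dT) RT → PCR of reporter → 6-FAM primer extension → HpaI digest → CE. Endpoint fitted both directions vs DMSO.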

Assay [15] can be described thus: ATG_SREBP_CIS: Attagene CIS-FACTORIAL HepG2 Assay for human Sterol Regulatory Element Binding (SREBP) (AID 2282962). As to conditions: HepG2 Attagene cis-factorial SREBP reporter, mRNA; actives raise or lower the signal. The essentials: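 HepG2 cells transiently transfected with multiplexed cis-promoter reporter units sensing endogenous transcription factors; reporter mRNA measured 24 h after dosing by RT-PCR, 6-FAM labeling, HpaI digestion and capillary electrophoresis. Bidirectional fit versus DMSO.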

The target of assay [16] is Signal transducer and activator of transcription 3 (Homo sapiens) (UniProt P40763). The assay is described as follows: ATG_STAT3_CIS: Attagene CIS-FACTORIAL HepG2 Assay for human Signal Transducer and Activator of Transcription 3 (STAT3) (AID 2282963). Particulars: HepG2, Attagene cis-factorial STAT3 reporter transcription; actives raise or lower the signal. The gist of the method: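 HepG2 cells transiently transfected with cis-element-driven multiple reporter transcription units; after 24 h chemical exposure, reporter mRNA measured by RT-PCR, 6-FAM primer-extension labelling, HpaI digestion and capillary electrophoresis. Bidirectional fitting versus DMSO baseline.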

The nature of assay [17]: ATG_TA_CIS: Attagene CIS-FACTORIAL HepG2 Assay for human TA Basal Promoter (AID 2282964). As to conditions: HepG2 Attagene CIS-factorial TA basal promoter reporter; actives raise or lower the signal. The essentials:
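Transfected HepG2, 24 h compound exposure; RNA → RT-PCR → FAM primer extension → HpaI cut → CE fluorescence. Gain/loss-of-signal fitted against DMSO negative control. Background-control readout.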

A short description of assay [18]: ATG_TCF_b_cat_CIS: Attagene CIS-FACTORIAL HepG2 Assay for human T-Cell-Factor with beta-catenin (TCF/b-cat) (AID 2282965). As to conditions: HepG2 TCF/beta-catenin cis-reporter transcription, actives raise or lower the signal. The essentials:
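In this cis-format system, transfected HepG2 cells report endogenous transcription factor activity. Readout after 24 h exposure is reporter transcript abundance from RT-PCR and capillary electrophoresis, analysed for gain or loss of signal versus DMSO.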

A short description of assay [19]: ATG_M_32_CIS: Attagene CIS-FACTORIAL HepG2 Assay for M32 Transcription Factor (Internal Marker) (AID 2282949).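 Note: background control marker of the multiplexed CIS panel rather than a real target.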 Particulars: HepG2 Attagene cis-factorial M32 reporter, mRNA; actives raise or lower the signal. The essentials: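 Following 24 h chemical exposure of HepG2 cells transiently expressing cis-promoter reporter constructs, reporter transcript levels were determined by RT-PCR with fluorescent labelling and capillary electrophoresis, then fitted bidirectionally against DMSO.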

Assay [20] in a line: ATG_PPRE_CIS: Attagene CIS-FACTORIAL HepG2 Assay for human Peroxisome Proliferator-activated Response Element (PPRE) (AID 2282958). Particulars: HepG2 PPRE cis-element reporter, Attagene transcription factor profiling; actives raise or lower the signal. The essentials: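 HepG2, transient MRTU transfection (cis promoter elements, endogenous TFs). 24 h dosing. RNA → oligo(dT) RT → PCR → 6-FAM primer extension → HpaI digest → CE. Bidirectional fit vs DMSO.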

Molecules are shown by their SMILES. Active and inactive are the calls of the source. Rule for the calls: active = hit-call score of the fitted dose curve at least 0.9, where 1 is the maximum; inactive = score below 0.9.

Hepatocyte nuclear factor 6 (Homo sapiens), sequence (Q9UBC0 whole entry, looked up): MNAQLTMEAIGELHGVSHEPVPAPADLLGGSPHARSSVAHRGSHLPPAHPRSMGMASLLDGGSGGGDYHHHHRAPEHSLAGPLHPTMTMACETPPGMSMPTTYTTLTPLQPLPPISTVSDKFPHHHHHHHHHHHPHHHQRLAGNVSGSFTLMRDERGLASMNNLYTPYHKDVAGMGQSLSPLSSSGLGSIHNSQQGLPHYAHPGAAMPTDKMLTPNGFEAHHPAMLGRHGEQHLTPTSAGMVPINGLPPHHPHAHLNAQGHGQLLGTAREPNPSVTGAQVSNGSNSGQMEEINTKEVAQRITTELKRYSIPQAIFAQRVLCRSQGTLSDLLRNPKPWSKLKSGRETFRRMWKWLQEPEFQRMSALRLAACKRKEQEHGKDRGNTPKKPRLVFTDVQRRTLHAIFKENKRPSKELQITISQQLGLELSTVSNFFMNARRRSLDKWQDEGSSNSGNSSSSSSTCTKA
Hypoxia-inducible factor 1-alpha (Homo sapiens), sequence (Q16665 whole entry, looked up, the tested form may be a part): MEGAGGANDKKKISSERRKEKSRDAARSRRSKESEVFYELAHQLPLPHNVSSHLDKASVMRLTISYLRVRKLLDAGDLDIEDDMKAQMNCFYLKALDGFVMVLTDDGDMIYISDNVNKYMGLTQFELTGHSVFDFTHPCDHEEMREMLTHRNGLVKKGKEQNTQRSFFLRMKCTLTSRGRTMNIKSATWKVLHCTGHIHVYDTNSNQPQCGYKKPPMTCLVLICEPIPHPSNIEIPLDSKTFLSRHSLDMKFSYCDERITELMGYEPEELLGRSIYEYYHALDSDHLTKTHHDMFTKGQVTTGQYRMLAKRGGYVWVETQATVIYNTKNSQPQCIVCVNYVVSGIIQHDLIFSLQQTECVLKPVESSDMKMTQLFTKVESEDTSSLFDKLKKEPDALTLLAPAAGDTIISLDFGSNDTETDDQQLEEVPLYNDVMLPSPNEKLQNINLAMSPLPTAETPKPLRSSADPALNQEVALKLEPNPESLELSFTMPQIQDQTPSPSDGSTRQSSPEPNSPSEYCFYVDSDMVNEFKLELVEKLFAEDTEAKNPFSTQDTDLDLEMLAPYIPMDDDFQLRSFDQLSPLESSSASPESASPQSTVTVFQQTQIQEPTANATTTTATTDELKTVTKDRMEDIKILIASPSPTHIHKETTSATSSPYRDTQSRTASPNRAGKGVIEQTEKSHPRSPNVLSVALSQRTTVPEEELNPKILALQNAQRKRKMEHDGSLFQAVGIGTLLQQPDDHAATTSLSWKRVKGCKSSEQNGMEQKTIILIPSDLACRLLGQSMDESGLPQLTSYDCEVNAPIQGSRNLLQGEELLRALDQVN
Bile acid receptor (Homo sapiens), sequence (Q96RI1 whole entry, looked up): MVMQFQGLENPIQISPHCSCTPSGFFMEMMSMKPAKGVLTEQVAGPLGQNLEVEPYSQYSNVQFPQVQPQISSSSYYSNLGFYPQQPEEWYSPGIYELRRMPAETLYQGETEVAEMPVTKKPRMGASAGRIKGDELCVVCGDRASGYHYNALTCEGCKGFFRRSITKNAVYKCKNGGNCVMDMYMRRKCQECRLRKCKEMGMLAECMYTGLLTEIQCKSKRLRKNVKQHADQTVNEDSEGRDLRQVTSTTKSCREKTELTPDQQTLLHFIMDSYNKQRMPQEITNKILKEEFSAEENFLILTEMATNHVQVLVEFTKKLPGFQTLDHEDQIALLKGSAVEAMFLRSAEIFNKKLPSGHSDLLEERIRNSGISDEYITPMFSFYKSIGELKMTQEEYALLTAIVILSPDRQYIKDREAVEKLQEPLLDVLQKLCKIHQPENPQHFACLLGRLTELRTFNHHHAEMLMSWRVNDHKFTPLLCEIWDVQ
Paired box protein Pax-6 (Homo sapiens), sequence (P26367 whole entry, looked up): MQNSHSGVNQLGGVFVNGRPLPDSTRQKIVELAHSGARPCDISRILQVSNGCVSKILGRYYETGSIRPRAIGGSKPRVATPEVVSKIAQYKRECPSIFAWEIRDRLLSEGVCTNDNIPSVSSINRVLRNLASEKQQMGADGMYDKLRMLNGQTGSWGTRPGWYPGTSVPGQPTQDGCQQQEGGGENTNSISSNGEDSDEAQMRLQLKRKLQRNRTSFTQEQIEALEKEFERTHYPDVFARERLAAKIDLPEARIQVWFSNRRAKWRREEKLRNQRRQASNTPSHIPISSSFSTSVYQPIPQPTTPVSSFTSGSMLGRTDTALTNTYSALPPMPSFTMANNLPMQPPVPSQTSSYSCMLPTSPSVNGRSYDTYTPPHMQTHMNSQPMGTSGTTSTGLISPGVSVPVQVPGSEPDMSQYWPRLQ
Signal transducer and activator of transcription 3 (Homo sapiens), sequence (P40763 whole entry, looked up): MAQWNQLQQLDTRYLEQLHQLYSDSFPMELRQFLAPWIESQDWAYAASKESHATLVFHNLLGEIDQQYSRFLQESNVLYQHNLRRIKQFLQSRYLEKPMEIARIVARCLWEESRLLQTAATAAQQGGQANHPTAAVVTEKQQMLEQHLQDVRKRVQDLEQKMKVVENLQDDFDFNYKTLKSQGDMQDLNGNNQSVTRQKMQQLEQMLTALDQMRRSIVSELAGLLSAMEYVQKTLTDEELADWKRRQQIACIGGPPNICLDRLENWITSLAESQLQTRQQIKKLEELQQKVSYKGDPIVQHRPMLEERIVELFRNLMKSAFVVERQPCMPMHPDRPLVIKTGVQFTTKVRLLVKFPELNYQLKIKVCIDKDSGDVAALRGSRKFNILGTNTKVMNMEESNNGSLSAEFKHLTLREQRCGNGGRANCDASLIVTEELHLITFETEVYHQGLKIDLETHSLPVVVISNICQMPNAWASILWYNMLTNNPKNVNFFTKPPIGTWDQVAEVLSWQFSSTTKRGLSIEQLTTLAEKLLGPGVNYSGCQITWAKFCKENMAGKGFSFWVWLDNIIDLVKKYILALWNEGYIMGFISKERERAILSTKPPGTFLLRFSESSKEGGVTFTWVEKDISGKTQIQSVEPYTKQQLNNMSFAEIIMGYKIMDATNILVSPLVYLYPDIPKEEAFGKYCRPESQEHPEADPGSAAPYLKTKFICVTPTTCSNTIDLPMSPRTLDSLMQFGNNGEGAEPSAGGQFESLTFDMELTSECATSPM
Transcription factor Sp1 (Homo sapiens), sequence (P08047 whole entry, looked up): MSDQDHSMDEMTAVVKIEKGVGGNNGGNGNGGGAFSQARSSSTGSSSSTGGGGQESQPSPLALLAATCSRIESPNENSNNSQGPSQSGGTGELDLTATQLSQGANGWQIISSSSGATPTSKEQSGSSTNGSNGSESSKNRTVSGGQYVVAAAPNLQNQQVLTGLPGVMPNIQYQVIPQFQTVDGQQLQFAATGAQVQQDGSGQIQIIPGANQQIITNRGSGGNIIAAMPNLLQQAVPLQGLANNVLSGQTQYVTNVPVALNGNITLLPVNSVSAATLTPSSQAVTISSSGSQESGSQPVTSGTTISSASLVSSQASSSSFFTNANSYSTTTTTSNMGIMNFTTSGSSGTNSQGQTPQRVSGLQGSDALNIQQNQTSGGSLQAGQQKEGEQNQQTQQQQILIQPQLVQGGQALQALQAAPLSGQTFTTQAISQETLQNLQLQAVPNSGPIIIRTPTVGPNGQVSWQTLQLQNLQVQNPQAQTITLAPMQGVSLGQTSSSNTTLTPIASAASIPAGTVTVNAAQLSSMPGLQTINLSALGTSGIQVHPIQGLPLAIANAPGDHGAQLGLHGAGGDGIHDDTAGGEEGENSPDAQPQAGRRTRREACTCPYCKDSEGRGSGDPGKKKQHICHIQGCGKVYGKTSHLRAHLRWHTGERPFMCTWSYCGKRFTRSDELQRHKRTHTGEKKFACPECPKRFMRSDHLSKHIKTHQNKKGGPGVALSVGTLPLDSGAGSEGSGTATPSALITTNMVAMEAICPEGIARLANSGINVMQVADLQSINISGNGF
Heat shock factor protein 1 (Homo sapiens), sequence (Q00613 whole entry, looked up, the tested form may be a part): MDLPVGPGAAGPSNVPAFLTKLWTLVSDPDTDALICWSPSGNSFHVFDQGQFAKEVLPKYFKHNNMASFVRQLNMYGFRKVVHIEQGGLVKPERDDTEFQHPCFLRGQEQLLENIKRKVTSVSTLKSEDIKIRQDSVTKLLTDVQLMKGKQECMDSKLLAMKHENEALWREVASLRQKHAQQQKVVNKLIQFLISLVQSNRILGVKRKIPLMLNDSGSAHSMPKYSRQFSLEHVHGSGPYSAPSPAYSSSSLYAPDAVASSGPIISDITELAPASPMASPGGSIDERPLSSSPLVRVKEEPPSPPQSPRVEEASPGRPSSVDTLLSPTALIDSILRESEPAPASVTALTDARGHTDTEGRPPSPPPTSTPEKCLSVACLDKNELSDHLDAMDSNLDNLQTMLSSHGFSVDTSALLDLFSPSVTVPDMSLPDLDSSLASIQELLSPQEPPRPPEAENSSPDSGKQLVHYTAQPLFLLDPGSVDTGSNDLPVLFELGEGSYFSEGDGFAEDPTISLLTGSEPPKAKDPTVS

For `c1ccc(Oc2ccccc2)cc1`, the compound was called inactive in [1], in [2], in assay [3], in assay [4], in assay [5] and in assay [6]. The outcome in assay [7], in [8], in assay [9], in assay [10], in assay [12] and in assay [13] was inactive. For the same compound, the result in assay [14], in [15], in [16], in assay [17] and in assay [18] was inactive. Moreover, the AC50 – broadly, the concentration giving half of the maximal activity seen – in [11] is 25.1 µM (active).
Regarding `C=CC(C)C#N` (configuration not stated), the compound was called inactive in [1], in [2], in assay [19], in [5], in assay [7] and in assay [8]. In addition, the result in assay [9], in [10], in assay [11], in assay [20], in assay [12] and in assay [13] was inactive. The result in assay [14], in assay [15], in assay [16], in assay [17] and in [18] was inactive.
Take `CCc1ncc(C)[nH]1`: the compound was called inactive in [1], in assay [3], in assay [19], in assay [4], in assay [5] and in assay [6]. Besides, the compound was classed as inactive in assay [7], in [8], in assay [9], in assay [10], in assay [11] and in assay [20]. In addition, the compound was called inactive in assay [12], in assay [13], in assay [14], in [15], in assay [16] and in [17]. In addition, the compound was classed as inactive in assay [18].
For `Cc1cccc(Nc2ccccc2)c1`, the concentration at half-maximal activity (AC50) in assay [1] is 42.5 µM (active); in assay [7], 162 µM (active); in assay [8], 135 µM (active); in [10], 120 µM (active); in [11] it was 26.6 µM (active); in assay [14], 127 µM (active). Besides, in [15], the AC50 is 100 µM (active). In addition, the compound was called inactive in assay [3], in assay [19], in [4], in [5], in assay [6] and in [9]. For the same compound, the result in assay [20], in assay [12], in [13], in assay [16] and in assay [18] was inactive.

The record behind these values is PubChem BioAssay (EPA / NIEHS).
